BoNT F protease = BoNT/F light chain protease inhibitors, primary screen, biochemical, flow cytometry, MLPCN library; Botulinum neurotoxin type F light chain protease (Clostridium botulinum); Multiplex microsphere protease cleavage assay; inhibition, % at 10 µM; 0.22% of 360,000 active; AID 588497, 2011; in the data active means inhibition above about 35%, passing the limit was not always enough; inconclusive means no clear call, values can overlap the other calls
BoNT-A LC inh2 = BoNT/A light chain protease inhibitors, primary screen, biochemical, flow cytometry, MLPCN library. inhibition, % at 10 µM. 0.17% of 360,000 active. multiplex microsphere protease substrate cleavage. Botulinum neurotoxin type A light chain protease (Clostridium botulinum A str. ATCC 3502)
Anthrax LF inh2 = Bacillus anthracis LF protease inhibitors, primary screen, biochemical, multiplex microsphere, MLPCN library; multiplex microsphere protease cleavage assay; 0.12% of 360,000 active; inhibition, % at 10 µM; AID 588501, 2011
Target sequence (P15917 whole entry, looked up): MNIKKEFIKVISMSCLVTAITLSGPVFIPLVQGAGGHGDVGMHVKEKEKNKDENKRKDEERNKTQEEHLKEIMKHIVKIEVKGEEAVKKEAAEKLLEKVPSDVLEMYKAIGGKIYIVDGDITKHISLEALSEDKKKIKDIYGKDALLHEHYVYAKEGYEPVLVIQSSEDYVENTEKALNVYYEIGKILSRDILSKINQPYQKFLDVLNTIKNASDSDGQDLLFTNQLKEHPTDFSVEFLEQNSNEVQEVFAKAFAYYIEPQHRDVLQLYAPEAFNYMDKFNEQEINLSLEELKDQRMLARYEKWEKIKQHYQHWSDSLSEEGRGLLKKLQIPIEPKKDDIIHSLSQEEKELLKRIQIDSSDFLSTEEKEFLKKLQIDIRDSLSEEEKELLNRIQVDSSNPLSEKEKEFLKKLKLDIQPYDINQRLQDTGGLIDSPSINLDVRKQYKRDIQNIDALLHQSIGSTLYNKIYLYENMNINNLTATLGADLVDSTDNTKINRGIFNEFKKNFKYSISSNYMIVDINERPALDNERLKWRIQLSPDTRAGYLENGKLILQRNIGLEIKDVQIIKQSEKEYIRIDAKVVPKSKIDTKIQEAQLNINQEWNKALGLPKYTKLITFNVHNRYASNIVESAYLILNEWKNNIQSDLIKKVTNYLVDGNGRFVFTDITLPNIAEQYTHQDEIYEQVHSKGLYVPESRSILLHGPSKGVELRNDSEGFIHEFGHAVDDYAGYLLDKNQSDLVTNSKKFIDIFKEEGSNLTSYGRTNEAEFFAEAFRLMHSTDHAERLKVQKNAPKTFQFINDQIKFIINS
Bead autofluor = flagged as autofluorescent in microsphere protease counterscreen; fluorescence intensity (no concentration beside the values); 3.1% of 360,000 active; compound autofluorescence counterscreen, microsphere flow cytometry; active compounds read high; in the data active means fluorescence intensity above about 16000; inconclusive means no clear call, values can overlap the other calls
MazF activator = activators of E. coli MazEF toxin-antitoxin RNase, primary screen, biochemical, fluorescence, uHTS | FAM/BHQ RNA-DNA oligo cleavage fluorescence, 5 h | Endoribonuclease toxin MazF (Escherichia coli (strain K12)), P0AE70 | activation, % at 20 µM | 0.32% of 350,000 active; in the data active means activation above about 50%
Each line names hits and unclear results; the compound was inactive in the other large screens. Most compounds without a hit are left out; they make up all but 3.6% or so of the library. Unless noted, no stated cut-off is given here; in the data, active means inhibition above about 30%; inconclusive means no clear call, values can overlap the other calls; inactive means below that.

CCOC(=O)C1(C)CCCCCN1C(=O)c1ccco1 (configuration not stated)	none (no result: MazF activator)
O=C(C[n+]1cc(Br)cc(Br)c1)c1ccc(Cl)cc1	none
Cc1ccc(CS(=O)(=O)Cc2ccc(C(=O)N3CCC4(CC3)OCCO4)o2)cc1	none
O=C(Cn1c(C(F)(F)F)nc2ccccc21)NCCN1CCCC1	Bead autofluor 22679
CCSc1nnc(-c2ccc(S(=O)(=O)N3CCOCC3)cc2)n1CC1CCCO1 (configuration not stated)	none
C[C@@]12C(=O)Nc3cc(F)ccc3C(=O)N1[C@H]1c3ccccc3OC[C@@H]1[C@@H]2c1ccccc1	none
Cc1ccc(S(=O)(=O)Nc2cccc(S(=O)(=O)Nc3ccccc3C(=O)O)c2)c(C)c1	none
Cc1c(Cl)cccc1NC(=O)Cn1cccc1	Bead autofluor 23242
Cc1ccccc1C(=O)N1CCN(c2ccc(NC(=O)c3ccco3)cc2Cl)CC1	none
COc1c(C)cc(C(O)c2ncc(-c3ccc4ccccc4c3)[nH]2)cc1C (configuration not stated)	none (no result: MazF activator)
Cc1ccc(O)c(C2=Nc3ccccc3N=C(c3ccco3)C2)c1	MazF activator 82
CC(C)NC(=O)CSc1nc2ccccc2n1-c1ccccc1	Bead autofluor 22704
CCN1C(=O)[C@H]2[C@@H](c3ccc(C(F)(F)F)cc3)N[C@]3(CCCN(Cc4ccc(Cl)cc4)C3=O)[C@H]2C1=O	none
CCOC(=O)N1CCN(c2nc(C)c3c(n2)CC(C)CC3=O)CC1 (configuration not stated)	Bead autofluor 23668
Cc1c(/C=N/n2cnnc2)c2ccccc2n1CCOc1ccc(Cl)cc1	Bead autofluor 16355, MazF activator 113.0
COc1ccc(CCNC(=O)c2ccc(CS(=O)(=O)c3ccc(C)cc3)o2)cc1OC	none
C=CCn1c(CNC(=O)c2ccco2)nnc1SCC(=O)N1c2ccccc2Sc2ccccc21	Bead autofluor 18468
CC1(C(=O)NS(=O)(=O)c2ccccc2OC(F)(F)F)CCN1C(=O)c1ccco1 (configuration not stated)	none (no result: MazF activator)
CCOc1cc(C(=O)N(CC)CC(=O)Nc2c(F)cccc2F)ccc1OCC(=O)N1CCOCC1	none (no result: BoNT F protease, BoNT-A LC inh2, Anthrax LF inh2, Bead autofluor)
O=C(Cc1noc2ccccc12)Nc1ccc2ccccc2c1	Bead autofluor 21952
Cc1noc(C)c1S(=O)(=O)N(C)C[C@H]1Oc2ccc(NS(=O)(=O)c3ccccc3)cc2C(=O)N([C@H](C)CO)C[C@@H]1C	none
O=C(CCSc1ccccc1)Nc1nccs1	BoNT-A LC inh2 inconclusive, Bead autofluor 16866
CC(C)NS(=O)(=O)c1ccc(OCC(=O)N2CCN(Cc3ccc4c(c3)OCO4)CC2)c(Cl)c1	Bead autofluor 20603
O=C(c1ccc(Cl)cc1)C1CCN(C(=O)N2CCOCC2)CC1	Bead autofluor 19889
CN(C)c1ccc(NC(=O)c2cn(-c3ccccc3)nc2-c2cccs2)cc1	none
CCCOC(=O)c1cc(-c2ccc(/C=C3/C(=O)N(C)C(=O)C(C#N)=C3C)o2)ccc1Cl	Bead autofluor 22120
CCCCN1CC(N2CCN(C)CC2)CS1(=O)=O (configuration not stated)	none (no result: MazF activator)
O=C(CN1C(=O)CC(c2ccco2)Sc2ccccc21)NCc1ccc2c(c1)OCO2 (configuration not stated)	Bead autofluor 23277
Cc1cc(C)c(CSc2ncc(-c3ccc([N+](=O)[O-])cc3)[nH]2)c(C)c1	MazF activator 76
COc1ccccc1C(=O)C1Nc2ccccc2-c2nnc(SC)nc2O1 (configuration not stated)	Bead autofluor 21854
O=C(NNC(=O)C1COc2ccccc2O1)c1ccccc1 (configuration not stated)	Bead autofluor 22774
COc1ccc(C(=O)NC(CC(C)C)C(=O)O)cc1OC (configuration not stated)	BoNT-A LC inh2 inconclusive, Bead autofluor 20991
CCOc1ccc2c(c1)nc(SCC(=O)c1ccc(Br)s1)n2C	Bead autofluor 16282
Cc1ccc(Cl)cc1NC(C#N)c1ccccc1 (configuration not stated)	BoNT F protease inconclusive
COC(=O)c1ccc(COc2cccn3c(N(C)C(=O)CCC4CCCC4)c(C)nc23)cc1	none (no result: MazF activator)
O=C(NCc1ccncc1)[C@@H]1CCCN1C(=O)[C@@H]1CCCN1C(=O)c1cccc2ccccc12	none (no result: MazF activator)
COc1cccc(/C=N/NC(=O)c2ccoc2C)c1	Anthrax LF inh2 inconclusive
CN1CCN(C(=O)c2ccc(-c3ccc(F)c(F)c3)c3ccoc23)CC1	none (no result: MazF activator)
CCn1c(C)nc2c(=O)oc3ccccc3c21	Bead autofluor 21816
COc1ccc(COC(=O)CN2C(=O)NC3(CCCC3)C2=O)cc1F	Bead autofluor inconclusive
CNC(=O)/C(C#N)=C/c1ccc(-c2nc3ccccc3s2)o1	MazF activator 94
CC(=O)Nc1cccc(NC(=O)Nc2ccc(C(C)=O)cc2)c1	none
COc1cccc(CC(=O)N(C)C2CCCN(Cc3ccccc3F)C2)c1 (configuration not stated)	none
CCn1c(=S)[nH]c2cc(C(=O)OC)ccc2c1=O	none
CNC(=O)CC1C(=O)N(c2ccc(F)cc2)C(=S)N1NC(=O)c1ccc(Cl)cc1 (configuration not stated)	none
O=C(Nc1cc(S(=O)(=O)Nc2ccccc2F)ccc1Cl)c1ccc(F)cc1F	none
CC1CCC(C(=O)c2c(O)c3ccccc3oc2=O)CC1 (configuration not stated)	Bead autofluor 20872
Cn1c(=O)oc2cc(S(=O)(=O)NCCC(=O)N3CCc4ccccc43)ccc21	BoNT-A LC inh2 inconclusive, Bead autofluor 21642
CCOCCCNC(=O)c1c[nH]c2ccc(C)cc2c1=O	Bead autofluor 22538
CN(C)c1nc(OCCNC(=O)COc2ccc(Cl)cc2Cl)nc(N(C)C)n1	Bead autofluor 22763
O=C(NCCCN1CCCC1=O)c1cccc(C(F)(F)F)c1	BoNT-A LC inh2 inconclusive, Bead autofluor 20148
COc1cccc(N2C(=O)[C@H]3C(C(=O)c4cnccn4)=NN[C@H]3C2=O)c1	none
CN1CCCC1=Nc1ccccc1	none
NC(=O)C1CCN(C(=O)c2ccc3c(=O)n(Cc4ccco4)c(SCC(=O)c4ccccc4)nc3c2)CC1	none
CCn1cc(C(=O)NCCN(C)CCc2ccccc2)c(=O)c2cc(S(=O)(=O)N(C)C)ccc21	Bead autofluor 22712
O=C(CSc1nc2ccccc2c(=O)n1Cc1ccco1)NCc1ccco1	none
CCC(C)(C)n1nnnc1C(c1cc2ccc(OC)cc2[nH]c1=O)N1CCc2ccccc21 (configuration not stated)	BoNT-A LC inh2 inconclusive, Bead autofluor 17938
CC1Cc2ccccc2N1CC(=O)NC(=O)NCc1ccco1 (configuration not stated)	Bead autofluor 17928
COCCN(C(=O)COC(=O)C1CC1C)c1c(N)n(Cc2ccccc2)c(=O)[nH]c1=O (configuration not stated)	none
O=C(CCC(=O)NC1CCN(Cc2ccccc2)CC1)NCc1ccco1	BoNT-A LC inh2 inconclusive, Bead autofluor 23478
O=C(COc1ccccc1)N1CCNC1=O	Bead autofluor 21620
O=C(Nc1ccccc1)c1ccc(S(=O)(=O)NCc2ccco2)cc1	none

Assay outcomes deposited in PubChem BioAssay by several laboratories.
